The text below walks through data of ChEMBL document CHEMBL1961873, “Compounds: GSK PKIS; Assays: Nanosyn kinase panel” (2012).

In test [1] the target is Protein kinase C gamma type (Homo sapiens) (UniProt P05129). The settings on record: at 1 µM.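 Also: each value is an averaged percent inhibition of the enzyme.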
Test [2] addresses T1, Protein kinase C iota type (Homo sapiens) (UniProt P41743).
T1 sequence (whole entry): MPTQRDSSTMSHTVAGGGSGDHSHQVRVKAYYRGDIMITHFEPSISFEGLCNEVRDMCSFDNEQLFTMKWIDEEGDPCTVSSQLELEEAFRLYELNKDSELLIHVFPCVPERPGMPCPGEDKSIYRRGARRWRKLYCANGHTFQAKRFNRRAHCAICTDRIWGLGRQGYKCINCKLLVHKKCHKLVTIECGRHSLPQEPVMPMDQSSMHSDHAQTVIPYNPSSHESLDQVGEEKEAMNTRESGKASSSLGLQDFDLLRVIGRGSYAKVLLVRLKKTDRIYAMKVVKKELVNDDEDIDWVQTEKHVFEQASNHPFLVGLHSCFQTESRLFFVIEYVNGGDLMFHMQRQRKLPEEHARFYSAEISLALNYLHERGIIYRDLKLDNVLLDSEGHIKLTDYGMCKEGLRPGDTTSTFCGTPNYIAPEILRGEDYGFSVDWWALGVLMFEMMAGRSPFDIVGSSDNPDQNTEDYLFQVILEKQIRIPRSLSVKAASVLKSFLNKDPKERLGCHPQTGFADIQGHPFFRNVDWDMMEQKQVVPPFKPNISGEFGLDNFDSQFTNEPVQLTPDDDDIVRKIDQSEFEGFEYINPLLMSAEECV
The settings on record: at 0.1 µM.

The target in test [3] is T1, Protein kinase C iota type (Homo sapiens). The conditions noted are these: at 1 µM.
Test [4] concerns the target Protein kinase C theta type (Homo sapiens) (UniProt Q04759). The conditions noted are these: at 0.1 µM.
For test [5] the target is unchanged. The conditions noted are these: at 1 µM.
The target of test [6] is Protein kinase C beta type (Homo sapiens) (UniProt P05771). The conditions noted are these: at 0.1 µM.
The target is the same in test [7]. The settings on record: at 1 µM.
The target of test [8] is T2, Serine/threonine-protein kinase D1 (Homo sapiens) (UniProt Q15139).
T2 sequence (whole entry): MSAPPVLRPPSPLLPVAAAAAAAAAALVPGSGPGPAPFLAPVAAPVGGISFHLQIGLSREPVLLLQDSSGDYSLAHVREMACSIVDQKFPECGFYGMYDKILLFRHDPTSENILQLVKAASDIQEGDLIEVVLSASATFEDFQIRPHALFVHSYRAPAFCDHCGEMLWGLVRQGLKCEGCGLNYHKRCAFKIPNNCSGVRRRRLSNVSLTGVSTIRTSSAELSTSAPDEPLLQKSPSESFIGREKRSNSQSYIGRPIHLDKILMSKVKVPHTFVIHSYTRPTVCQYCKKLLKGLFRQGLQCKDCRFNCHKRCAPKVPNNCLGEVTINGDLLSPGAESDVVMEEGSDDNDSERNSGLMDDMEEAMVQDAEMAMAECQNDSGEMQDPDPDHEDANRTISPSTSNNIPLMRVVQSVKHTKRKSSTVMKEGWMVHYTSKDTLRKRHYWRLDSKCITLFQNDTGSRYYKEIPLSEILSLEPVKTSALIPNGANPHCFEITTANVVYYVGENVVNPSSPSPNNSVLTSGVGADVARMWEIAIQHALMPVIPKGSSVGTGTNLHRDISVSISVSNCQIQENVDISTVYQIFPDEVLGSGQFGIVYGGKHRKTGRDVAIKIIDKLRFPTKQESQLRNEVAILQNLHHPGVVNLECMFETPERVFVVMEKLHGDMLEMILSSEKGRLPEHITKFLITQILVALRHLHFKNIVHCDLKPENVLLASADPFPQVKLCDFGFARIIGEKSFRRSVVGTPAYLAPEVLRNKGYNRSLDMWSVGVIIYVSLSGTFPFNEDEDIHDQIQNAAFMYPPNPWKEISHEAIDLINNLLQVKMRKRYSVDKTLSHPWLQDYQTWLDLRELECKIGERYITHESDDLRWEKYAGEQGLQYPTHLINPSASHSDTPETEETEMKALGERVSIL
The conditions noted are these: at 0.1 µM.

Test [9] deals with T2, Serine/threonine-protein kinase D1 (Homo sapiens). The settings on record: at 1 µM.
Test [10] concerns the target T3, Serine/threonine-protein kinase D2 (Homo sapiens) (UniProt Q9BZL6).
T3 sequence (whole entry): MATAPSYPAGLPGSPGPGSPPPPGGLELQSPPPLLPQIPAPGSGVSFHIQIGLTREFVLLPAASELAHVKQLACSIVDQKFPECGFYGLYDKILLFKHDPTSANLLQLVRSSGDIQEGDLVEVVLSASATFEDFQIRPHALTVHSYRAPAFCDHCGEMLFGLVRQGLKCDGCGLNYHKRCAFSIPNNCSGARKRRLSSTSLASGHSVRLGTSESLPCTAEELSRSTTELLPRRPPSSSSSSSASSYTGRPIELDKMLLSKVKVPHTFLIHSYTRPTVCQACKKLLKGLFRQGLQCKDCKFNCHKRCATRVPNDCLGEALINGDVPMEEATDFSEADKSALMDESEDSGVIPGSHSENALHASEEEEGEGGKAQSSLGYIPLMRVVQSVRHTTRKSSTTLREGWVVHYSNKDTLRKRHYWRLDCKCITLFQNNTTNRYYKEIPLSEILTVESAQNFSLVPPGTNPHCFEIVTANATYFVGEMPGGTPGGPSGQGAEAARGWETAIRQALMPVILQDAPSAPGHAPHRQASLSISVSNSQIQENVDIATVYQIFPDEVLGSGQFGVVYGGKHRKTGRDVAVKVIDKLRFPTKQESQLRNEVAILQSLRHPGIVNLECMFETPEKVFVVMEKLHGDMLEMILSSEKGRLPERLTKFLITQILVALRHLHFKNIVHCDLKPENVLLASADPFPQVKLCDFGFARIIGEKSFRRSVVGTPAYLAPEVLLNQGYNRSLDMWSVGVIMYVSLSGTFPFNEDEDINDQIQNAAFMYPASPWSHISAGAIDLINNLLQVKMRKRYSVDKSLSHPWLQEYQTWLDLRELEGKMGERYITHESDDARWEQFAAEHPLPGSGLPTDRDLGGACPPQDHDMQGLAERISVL
The conditions noted are these: at 0.1 µM.

The target of test [11] is T3, Serine/threonine-protein kinase D2 (Homo sapiens). The conditions noted are these: at 1 µM.
Test [12] deals with T4, Serine/threonine-protein kinase D3 (Homo sapiens) (UniProt O94806).
T4 sequence (whole entry): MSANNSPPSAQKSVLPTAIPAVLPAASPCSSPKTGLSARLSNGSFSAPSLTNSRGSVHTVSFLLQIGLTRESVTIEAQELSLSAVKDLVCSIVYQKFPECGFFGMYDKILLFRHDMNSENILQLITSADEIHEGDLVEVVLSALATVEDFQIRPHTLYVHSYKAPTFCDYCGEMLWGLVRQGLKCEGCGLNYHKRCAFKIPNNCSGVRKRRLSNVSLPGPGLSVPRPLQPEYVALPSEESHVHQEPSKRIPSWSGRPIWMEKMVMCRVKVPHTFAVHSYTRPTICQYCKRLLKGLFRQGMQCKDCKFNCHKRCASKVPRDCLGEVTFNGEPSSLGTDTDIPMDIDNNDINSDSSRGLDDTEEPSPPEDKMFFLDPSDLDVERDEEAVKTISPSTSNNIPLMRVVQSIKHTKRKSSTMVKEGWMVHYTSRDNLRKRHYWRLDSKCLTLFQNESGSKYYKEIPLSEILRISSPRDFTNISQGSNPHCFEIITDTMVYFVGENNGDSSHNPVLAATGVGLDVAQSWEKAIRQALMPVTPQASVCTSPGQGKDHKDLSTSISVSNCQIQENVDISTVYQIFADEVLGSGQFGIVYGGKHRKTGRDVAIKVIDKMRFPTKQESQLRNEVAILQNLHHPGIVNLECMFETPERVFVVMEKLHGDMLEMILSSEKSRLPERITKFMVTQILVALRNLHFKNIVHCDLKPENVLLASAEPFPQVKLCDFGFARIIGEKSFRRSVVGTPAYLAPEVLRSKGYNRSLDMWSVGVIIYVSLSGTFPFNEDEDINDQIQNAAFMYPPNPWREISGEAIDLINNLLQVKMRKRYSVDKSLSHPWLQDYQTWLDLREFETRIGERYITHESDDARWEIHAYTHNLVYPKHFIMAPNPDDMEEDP
The settings on record: at 0.1 µM.

Test [13] deals with T4, Serine/threonine-protein kinase D3 (Homo sapiens). The conditions noted are these: at 1 µM.
Test [14] deals with T5, cGMP-dependent protein kinase 1 (Homo sapiens) (UniProt Q13976).
T5 sequence (whole entry): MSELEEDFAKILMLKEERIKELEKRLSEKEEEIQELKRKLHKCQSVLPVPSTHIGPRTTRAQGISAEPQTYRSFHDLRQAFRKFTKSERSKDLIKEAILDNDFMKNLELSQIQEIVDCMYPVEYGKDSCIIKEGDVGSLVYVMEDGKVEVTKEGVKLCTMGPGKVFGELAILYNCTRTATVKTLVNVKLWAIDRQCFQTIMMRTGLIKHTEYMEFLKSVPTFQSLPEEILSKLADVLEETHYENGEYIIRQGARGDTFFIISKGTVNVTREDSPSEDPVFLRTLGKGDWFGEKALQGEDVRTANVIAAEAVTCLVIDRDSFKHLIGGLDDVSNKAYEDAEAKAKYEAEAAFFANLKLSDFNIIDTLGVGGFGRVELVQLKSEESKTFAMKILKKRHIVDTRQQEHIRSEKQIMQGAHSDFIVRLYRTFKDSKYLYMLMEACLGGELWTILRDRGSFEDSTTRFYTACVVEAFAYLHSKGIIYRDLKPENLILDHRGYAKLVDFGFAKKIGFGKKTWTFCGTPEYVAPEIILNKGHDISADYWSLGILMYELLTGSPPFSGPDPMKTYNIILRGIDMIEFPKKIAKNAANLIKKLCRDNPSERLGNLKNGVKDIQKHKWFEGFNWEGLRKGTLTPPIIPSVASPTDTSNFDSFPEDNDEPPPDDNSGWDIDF
The settings on record: at 0.1 µM.

The target of test [15] is T5, cGMP-dependent protein kinase 1 (Homo sapiens). The settings on record: at 1 µM.
The target of test [16] is T6, cGMP-dependent protein kinase 2 (Homo sapiens) (UniProt Q13237).
T6 sequence (whole entry): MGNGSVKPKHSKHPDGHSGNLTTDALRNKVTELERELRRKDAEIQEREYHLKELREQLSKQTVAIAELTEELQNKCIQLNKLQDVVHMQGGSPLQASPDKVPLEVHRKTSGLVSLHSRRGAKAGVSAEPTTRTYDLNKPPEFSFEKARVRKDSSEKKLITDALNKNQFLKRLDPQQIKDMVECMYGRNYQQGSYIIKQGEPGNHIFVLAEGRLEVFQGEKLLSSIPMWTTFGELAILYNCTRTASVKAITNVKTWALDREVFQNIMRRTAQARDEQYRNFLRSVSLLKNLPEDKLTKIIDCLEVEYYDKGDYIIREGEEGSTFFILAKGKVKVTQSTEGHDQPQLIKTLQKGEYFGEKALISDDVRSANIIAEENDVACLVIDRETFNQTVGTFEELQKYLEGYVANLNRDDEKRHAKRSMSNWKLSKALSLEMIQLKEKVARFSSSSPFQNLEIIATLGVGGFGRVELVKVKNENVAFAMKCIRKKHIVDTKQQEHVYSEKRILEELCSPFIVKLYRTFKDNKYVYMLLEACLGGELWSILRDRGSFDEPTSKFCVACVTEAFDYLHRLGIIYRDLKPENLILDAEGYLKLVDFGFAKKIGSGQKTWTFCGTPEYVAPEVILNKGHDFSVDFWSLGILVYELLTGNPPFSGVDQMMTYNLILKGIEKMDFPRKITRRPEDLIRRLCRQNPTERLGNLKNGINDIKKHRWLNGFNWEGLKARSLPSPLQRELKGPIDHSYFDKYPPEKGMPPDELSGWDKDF
The conditions noted are these: at 0.1 µM.

Test [17] has as its target T6, cGMP-dependent protein kinase 2 (Homo sapiens). The conditions noted are these: at 1 µM.
Test [18] deals with T7, cAMP-dependent protein kinase catalytic subunit PRKX (Homo sapiens) (UniProt P51817).
T7 sequence (whole entry): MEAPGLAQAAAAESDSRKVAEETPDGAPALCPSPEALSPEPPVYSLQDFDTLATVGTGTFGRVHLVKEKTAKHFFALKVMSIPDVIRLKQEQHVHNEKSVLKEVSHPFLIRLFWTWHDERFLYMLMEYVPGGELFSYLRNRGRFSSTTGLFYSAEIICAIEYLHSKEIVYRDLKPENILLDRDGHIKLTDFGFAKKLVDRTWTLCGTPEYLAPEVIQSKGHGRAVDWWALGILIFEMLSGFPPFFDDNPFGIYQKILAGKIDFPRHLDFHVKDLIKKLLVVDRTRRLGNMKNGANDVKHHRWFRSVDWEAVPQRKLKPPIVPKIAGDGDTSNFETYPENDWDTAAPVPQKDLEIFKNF
The conditions noted are these: at 0.1 µM.

Test [19] concerns the target T7, cAMP-dependent protein kinase catalytic subunit PRKX (Homo sapiens). The settings on record: at 1 µM.
Test [20] addresses Rho-associated protein kinase 1 (Homo sapiens) (UniProt Q13464). The settings on record: at 0.1 µM.

Protein kinase C beta type (Homo sapiens), sequence (P05771 2-671 limits assumed): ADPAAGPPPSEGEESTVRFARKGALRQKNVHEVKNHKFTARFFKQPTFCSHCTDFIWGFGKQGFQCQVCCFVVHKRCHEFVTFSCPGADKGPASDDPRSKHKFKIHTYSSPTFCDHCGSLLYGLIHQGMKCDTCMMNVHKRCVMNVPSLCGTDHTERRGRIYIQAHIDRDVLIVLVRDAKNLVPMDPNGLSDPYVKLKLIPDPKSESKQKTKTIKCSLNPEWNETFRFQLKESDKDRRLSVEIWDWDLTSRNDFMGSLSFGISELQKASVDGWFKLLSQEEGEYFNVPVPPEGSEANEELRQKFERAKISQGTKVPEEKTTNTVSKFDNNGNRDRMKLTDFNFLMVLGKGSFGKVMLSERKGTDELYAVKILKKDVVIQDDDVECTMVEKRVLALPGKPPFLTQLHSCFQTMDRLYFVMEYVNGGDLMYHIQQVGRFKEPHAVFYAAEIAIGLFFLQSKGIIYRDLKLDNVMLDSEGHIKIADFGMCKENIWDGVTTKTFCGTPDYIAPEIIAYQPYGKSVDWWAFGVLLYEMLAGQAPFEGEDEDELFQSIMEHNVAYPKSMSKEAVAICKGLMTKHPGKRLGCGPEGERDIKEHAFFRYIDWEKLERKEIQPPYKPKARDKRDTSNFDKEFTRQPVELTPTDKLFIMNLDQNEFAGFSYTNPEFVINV
Protein kinase C theta type (Homo sapiens), sequence (Q04759 whole entry, looked up): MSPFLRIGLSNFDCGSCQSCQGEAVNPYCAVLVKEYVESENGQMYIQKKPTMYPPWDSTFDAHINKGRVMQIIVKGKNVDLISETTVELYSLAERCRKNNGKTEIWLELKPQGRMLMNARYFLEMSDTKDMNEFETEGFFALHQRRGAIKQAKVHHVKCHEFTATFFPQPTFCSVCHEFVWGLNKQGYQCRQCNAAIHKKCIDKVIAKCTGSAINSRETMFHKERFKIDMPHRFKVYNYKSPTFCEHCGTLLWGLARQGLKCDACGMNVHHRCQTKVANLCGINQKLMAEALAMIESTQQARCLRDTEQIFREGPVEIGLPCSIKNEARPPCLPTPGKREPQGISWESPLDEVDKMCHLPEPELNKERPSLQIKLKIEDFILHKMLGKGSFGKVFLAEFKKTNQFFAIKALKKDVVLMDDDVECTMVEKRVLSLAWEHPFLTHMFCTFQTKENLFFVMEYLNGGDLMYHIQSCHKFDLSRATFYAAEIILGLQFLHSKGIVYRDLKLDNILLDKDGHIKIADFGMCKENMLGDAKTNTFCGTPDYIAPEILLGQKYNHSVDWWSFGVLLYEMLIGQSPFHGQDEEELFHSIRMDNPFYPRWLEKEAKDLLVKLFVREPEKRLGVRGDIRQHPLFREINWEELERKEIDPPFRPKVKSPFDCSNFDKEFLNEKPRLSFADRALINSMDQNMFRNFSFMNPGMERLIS
Rho-associated protein kinase 1 (Homo sapiens), sequence (Q13464 2-1354 limits assumed): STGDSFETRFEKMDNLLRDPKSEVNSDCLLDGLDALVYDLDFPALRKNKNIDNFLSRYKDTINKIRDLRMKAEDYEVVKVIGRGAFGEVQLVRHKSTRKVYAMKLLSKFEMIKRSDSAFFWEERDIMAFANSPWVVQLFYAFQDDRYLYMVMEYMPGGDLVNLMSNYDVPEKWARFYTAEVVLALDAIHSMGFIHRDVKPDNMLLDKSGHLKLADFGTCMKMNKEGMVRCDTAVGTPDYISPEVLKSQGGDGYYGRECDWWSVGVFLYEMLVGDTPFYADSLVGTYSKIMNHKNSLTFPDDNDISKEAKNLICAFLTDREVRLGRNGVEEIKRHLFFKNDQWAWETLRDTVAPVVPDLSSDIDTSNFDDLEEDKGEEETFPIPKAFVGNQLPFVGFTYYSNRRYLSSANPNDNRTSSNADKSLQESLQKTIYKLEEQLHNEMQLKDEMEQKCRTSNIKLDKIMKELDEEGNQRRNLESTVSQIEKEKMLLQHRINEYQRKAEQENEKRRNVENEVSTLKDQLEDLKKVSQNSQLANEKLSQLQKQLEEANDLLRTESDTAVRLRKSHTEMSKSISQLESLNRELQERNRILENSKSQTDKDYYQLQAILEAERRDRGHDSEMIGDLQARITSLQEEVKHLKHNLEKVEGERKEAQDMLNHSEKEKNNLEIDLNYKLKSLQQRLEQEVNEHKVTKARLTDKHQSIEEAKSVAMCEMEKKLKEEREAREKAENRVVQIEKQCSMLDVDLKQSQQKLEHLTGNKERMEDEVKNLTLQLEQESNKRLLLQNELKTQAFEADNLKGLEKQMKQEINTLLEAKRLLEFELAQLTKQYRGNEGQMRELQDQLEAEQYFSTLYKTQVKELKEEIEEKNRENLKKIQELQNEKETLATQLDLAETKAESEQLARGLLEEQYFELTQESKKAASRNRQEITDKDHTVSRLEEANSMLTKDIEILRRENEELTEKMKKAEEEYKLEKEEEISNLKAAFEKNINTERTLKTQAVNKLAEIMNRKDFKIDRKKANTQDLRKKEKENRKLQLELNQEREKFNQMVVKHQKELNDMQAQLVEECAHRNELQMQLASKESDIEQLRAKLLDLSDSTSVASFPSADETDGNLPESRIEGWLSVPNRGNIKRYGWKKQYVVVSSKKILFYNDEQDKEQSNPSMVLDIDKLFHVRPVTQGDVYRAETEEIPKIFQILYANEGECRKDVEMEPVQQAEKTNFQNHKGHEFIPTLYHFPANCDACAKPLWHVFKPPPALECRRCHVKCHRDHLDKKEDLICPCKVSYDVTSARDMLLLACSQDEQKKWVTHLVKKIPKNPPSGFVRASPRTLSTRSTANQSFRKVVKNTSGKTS

Regarding `Cc1ccc(O)cc1Nc1ccnc2cc(-c3ccccn3)ccc12`, the inhibition – broadly, the change of the read-out against control, counted positive when it falls – stood at 4.48% in test [1]; 2.29% in [2]; 4.56% in test [3]; 2.6% in test [4]; 1.93% in test [5]; 1.13% in test [6]. In addition, the inhibition amounted to 1.55% in test [7]; 5.06% in [8]; 28.9% in test [9]; 6.27% in [10]; 34.9% in test [11]; 5.74% in test [12]. For the same compound, the inhibition in test [13] turned out to be 18.9%; in test [14], 3.58%; in test [15], 1.99%; in [16], 1.7%; in test [17], 3.8%; in test [18], 1.87%. For the same compound, the inhibition was -2.49% in test [19] and 0.91% in test [20].

In the case of `COc1ccc2[nH]c3c4[nH]c5ccc(OC)cc5c4c4c(c3c2c1)C(=O)NC4=O`, the inhibition worked out at 11.7% in [1]; 0.72% in test [2]; 0.15% in test [3]; 4.69% in [4]; 20.9% in [5]; 3.68% in test [6]. Also, the inhibition in [7] was determined as 12.9%; in [8] it was 5.02%; in test [9] it was 27%; in test [10], 8.15%; in test [11] it was 45.9%; in test [12] it was 5.31%. For the same compound, the inhibition is 14.4% in test [13]; 6.13% in test [14]; 35% in [15]; 69.5% in test [16]; 72.5% in test [17]; 9.07% in [18]. The inhibition in test [19] came out at 46%; in [20] it was 1.15%.
